Bioassay records: PubChem BioAssay, National Center for Advancing Translational Sciences (NCATS)
TGFb SMAD3 inh = inhibitors of TGF-b signaling; Potency, µM (doses to about 46.1 µM), for the others: top-dose activity, negative = inhibition, most hits filed as inhibitors; AID 588855; HepG2 CAGA-GFP TGF-b/SMAD3 reporter, GFP fluorescence, 18 h; TGF-beta stimulated, 500 pg/mL final; 410,000 compounds, 1.2% hits; also: potency is read from the fitted curve at half-maximal effect; % is scaled to controls: 0 for no effect and ±100 for the full control effect; nearly all actives have a fitted effect of over 65% in size
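GFP signal (ex488/em500-530) from TGF-beta-stimulated HEPG2 CAGA-GFP cells, 500 pg/mL final, 18 h at 37 degrees C in DMEM plus 1% FBS, normalized to unstimulated and DMSO-stimulated controls.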
HepG2 viability = HepG2 cytotoxicity, counter-screen for TGF-b inhibitors | HepG2 CAGA-GFP viability, ATP luminescence, 18 h | Potency, µM (highest dose often 46.1 µM), for the others: at the highest dose activity change, negative = cytotoxicity, usual class: cytotoxic | 410,000 compounds, 0.76% hits; also: potency is read from the fitted curve at half-maximal effect
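HepG2 CAGA-GFP cells (1000/well, DMEM with 1% FBS) received compound, then TGF-beta at 500 pg/mL final, and were incubated 18 hours at 37 degrees C. Viability was read by CellTiter-Glo luminescence. Media-only wells were set as complete cell-killing and DMSO as no toxicity.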
TDP1 cell noCPT = qHTS for Inhibitors of human tyrosyl-DNA phosphodiesterase 1 (TDP1): qHTS in cells in absence of CPT | DT40 Tdp1-/- hTDP1 cells, no CPT, ATP luminescence, 48 h | Potency, µM (series often up to 46.2 µM), for the others: at the top dose activity change, negative = growth inhibition, usual class: inhibitors | AID 686978, 2013 | 420,000 compounds, 15% hits; also: potency is read from the fitted curve at half-maximal effect; % is scaled to controls: 0 for no effect and ±100 for the full control effect; nearly all actives have a fitted effect of over 55% in size
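Luminescent ATP content (CellTiter-Glo) served as the growth readout. Knockout chicken DT40 cells expressing human TDP1 were exposed to compounds without camptothecin for a minimum 48 hr at 37 °C.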
IL-1B inflam inh = inhibitors of inflammasome signaling (IL-1 beta secretion); THP-1 LPS/ATP IL-1B secretion, AlphaLISA, 16 h; hits give low values; activity change, % at 57.5 µM; 360,000 compounds, 4.7% hits; AID 743279; in the data active = activity change below about -50%; inconclusive = mostly about -30% to -49%; also: % is scaled to controls: 0 for no effect and ±100 for the full control effect
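Secreted IL-1B measured by AlphaLISA bead assay after 16 h compound exposure of THP-1 cells; compounds (final up to 57.5 uM) added 1 h before LPS (250 ng/mL) and ATP (1.25 mM) stimulation; lower signal means less secretion.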
ASM inhibitor = inhibitors of human secretory acid sphingomyelinase; P17405; placental ASM, HMU-PC fluorogenic substrate, 60 min; Potency, µM (titrated, usually from 57.5 µM), for inactives: top-dose activity change, negative = inhibition, hits mostly inhibitors; 340,000 compounds, 0.006% hits; also: potency is read from the fitted curve at half-maximal effect
Target sequence (P17405 47-631 limits assumed): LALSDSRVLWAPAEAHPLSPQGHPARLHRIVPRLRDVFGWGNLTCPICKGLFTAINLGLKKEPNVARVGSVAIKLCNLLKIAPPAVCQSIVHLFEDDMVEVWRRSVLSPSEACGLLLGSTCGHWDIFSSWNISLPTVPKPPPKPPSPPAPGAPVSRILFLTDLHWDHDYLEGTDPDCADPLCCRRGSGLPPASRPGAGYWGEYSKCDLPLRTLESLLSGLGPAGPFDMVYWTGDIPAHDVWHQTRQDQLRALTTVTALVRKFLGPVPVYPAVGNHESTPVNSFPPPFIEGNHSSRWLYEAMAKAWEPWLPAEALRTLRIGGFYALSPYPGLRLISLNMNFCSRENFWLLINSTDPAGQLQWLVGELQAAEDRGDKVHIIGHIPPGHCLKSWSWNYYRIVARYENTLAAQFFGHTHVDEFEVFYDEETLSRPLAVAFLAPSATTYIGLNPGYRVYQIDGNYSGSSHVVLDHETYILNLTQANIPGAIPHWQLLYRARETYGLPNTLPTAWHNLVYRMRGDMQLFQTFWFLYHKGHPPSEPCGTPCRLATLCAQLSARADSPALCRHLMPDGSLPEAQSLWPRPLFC
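Human placenta-derived ASM preincubated with compound 10 min at room temperature, then reacted with 9 uM (final) fluorogenic HMU-PC substrate for 60 min at 37 C. Stop solution raises pH to 10; fluorescence read at Ex 386/Em 447 nm.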
TDP1 cell CPT = growth inhibition of DT40 Tdp1-/-;hTDP1 cells with camptothecin (screen for TDP1 inhibitors); Potency, µM (highest dose often 46.2 µM), inactives show top-dose activity change, negative = growth inhibition, usual class: inhibitors; chicken DT40 Tdp1-/-;hTDP1 cells + 20 nM CPT, ATP luminescence, 48 h; 420,000 compounds, 12% hits; AID 686979; also: potency is read from the fitted curve at half-maximal effect; % is scaled to controls: 0 for no effect and ±100 for the full control effect; nearly all actives have a fitted effect of over 55% in size
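Chicken DT40 Tdp1-/- cells complemented with human TDP1, 400 cells/well, exposed to compounds plus 20 nM camptothecin for at least 48 h at 37 C; viability read as ATP content by CellTiter-Glo luminescence.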
Starred values were filed as active, the others as inactive; u = inconclusive; x = no result given; [ ] = dose if it differs, or a comment. This is a sample that favours compounds with a hit; in the whole collection about 19% have one here. Unless noted, calls follow the shape of the dose curve; as a rule, active = well fitted curve in the direction sought with a large enough effect; inconclusive = small, poorly fitted or top-dose-only effect, or another doubt; inactive = no such curve, though single readings can be large; an effect the other way counts as inactive or inconclusive.

SMILES | TGFb SMAD3 inh | HepG2 viability | TDP1 cell noCPT | IL-1B inflam inh | ASM inhibitor | TDP1 cell CPT
CC(=O)OC1C(O)C(C)OC(OC2C(OC(=O)C3CCC4C(C3)OC3(CC(OC(=O)/C=C/c5ccccc5)C(C)CO3)C43CO3)OC(C)C(O)C2OC(C)=O)C1O (stereo unspecified) | u | 4% | 0.073µM* | -98* | 3% | 0.15µM*
Cc1ccnc(NC(=O)CCCc2ccc(N(CCCl)CCCl)cc2)n1 | 5% | -6% | 0.58µM* | 3 | 0% | 0.23µM*
CCOP(=O)(OCC)C(Nc1cc(Cl)cc(Cl)c1)c1cccc(O)c1 (stereo unspecified) | u | -50% | u | u | 14% | u
CCN(C(=O)Cn1c(=O)oc2cc(S(=O)(=O)N3CCCCCC3)ccc21)c1cccc(C)c1 | x | -34% | 21µM* | x | x | u
CN1Cc2c(ccc3c2OCO3)C2C(O)Cc3cc4c(cc3C21)OCO4 (stereo unspecified) | x | x | 1.9µM* | x | x | 2.7µM*
CCOc1cccc(CNCCc2c(C)[nH]c3ccc(OC(F)(F)F)cc23)c1O | -9% | -1% | 2.1µM* | -98* | -25% | 2.9µM*
CCOc1cc2c(cc1OCC)-n1cccc1C(c1cc(OC)ccc1F)NC2 (stereo unspecified) | -1% | -24% | 16µM* | -2 | 0% | 18µM*
CC(=O)N1CC2CC(C1)c1cccc(=O)n1C2 (stereo unspecified) | x | x | -2% | x | x | 14%
COc1ccc(-n2nnnc2C(CCSC)N2CCC(n3c(=O)[nH]c4ccccc43)CC2)cc1 (stereo unspecified) | u | 0% | 21µM* | -27 | x | u
O=C(Cn1c(=O)nc(-c2ccccc2)c2cc(Cl)ccc21)NCc1ccccc1 | -7% | 1% | 16µM* | x | x | 7.3µM*
COc1cc2c(cc1OC)C(C(=O)NC(C)C)C1CCCCN1C2=O (stereo unspecified) | -9% | -13% | 0% | 10 | -2% | 9%
CCCc1nc2ccccc2c(=O)n1-c1cccc(OC)c1 | 1% | -3% | u | -15 | 4% | 18µM*
CCCC(C)c1nnc(NC(=O)CCS(=O)(=O)c2ccccc2)s1 (stereo unspecified) | u | 3% | 4.1µM* | -96* | -2% | 7.3µM*
Clc1ccc(C2=CCC[C@H]3CC[C@@H]2N3)cn1 | x | x | -17% | x | x | 2%
O=[N+]([O-])/C=C/c1c(Cl)cccc1Cl | 2.8µM* | 10µM* | 1.3µM* | -99* | 1% | 0.46µM*
C[C@]12C[C@H]3S[C@H]3C[C@@H]1CC[C@@H]1[C@@H]2CC[C@]2(C)[C@@H](O)CC[C@@H]12 | x | x | -29%[21.1 µM] | x | x | -27%[21.1 µM]
CN(Cc1ccc(OC(F)F)cc1)C(=O)c1ccccc1Sc1ccccc1C#N | -25% | -15% | u | u | -5% | u
CCN(CC)c1ccc(N=Cc2c(O)n(-c3ccccc3C)c(=O)[nH]c2=O)cc1 | 18% | -17% | u | -7 | -5% | 23µM*
C=CC[C@@H](CC(=O)N(CCO)Cc1ccccc1)C(=O)NC[C@@H](OC(=O)[C@@H](CC=C)CC(=O)OC(C)(C)C)c1ccccc1 | -24% | -14% | u | u | 6% | u
CCn1cc(C(=O)NCCc2ccc(Cl)cc2)c(=O)c2cc(S(=O)(=O)N(C)C3CCCCC3)ccc21 | -22% | -1% | u | x | x | u
Cc1ccc(-n2nc(C)c3c2NC(=O)CSC3c2ccc(O)cc2)cc1Cl (stereo unspecified) | -26% | -13% | u | x | x | -26%
CN(c1ccccc1)P(=O)(N1CC1)N1CC1 | u | -18% | 4.1µM* | 9 | 0% | 2.6µM*
COc1ccc(C2SCC(=O)Nc3c2c(C)nn3-c2ccccc2)cc1 (stereo unspecified) | -7% | -7% | u | 6 | 1% | -24%
COC(=O)C1=C(c2cccc(OCc3ccccc3)c2)C[C@@H]2CC[C@H]1N2C(=O)NCCOc1ccc(OC)cc1 | -25% | 3% | u | -11 | -4% | 23µM*
COC(=O)C1=C(c2ccc(OC(F)(F)F)cc2)C[C@@H]2CC[C@H]1N2C(=O)NCCc1ccccc1 | u | -55% | u | 0 | -5% | 2.9µM*
SMILES | TGFb SMAD3 inh | HepG2 viability | TDP1 cell noCPT | IL-1B inflam inh | ASM inhibitor | TDP1 cell CPT
CN(C)C(=O)Oc1ccc2c(=O)c(Oc3ccccc3Br)coc2c1 | 0% | -9% | -23% | u | -1% | -23%
COc1ccc(-c2nc(SCC(=O)NC(C)CCc3ccccc3)n[nH]2)cc1 (stereo unspecified) | 0% | -21% | 12µM* | x | x | 12µM*
C=CCn1c(O)c(C(C)=Nc2ccc(N(CC)CC)cc2)c(=O)[nH]c1=O | 7% | -1% | 9.2µM* | 39 | u | 21µM*
COC(=O)C1=C(c2ccc(F)cc2OCc2ccccc2)C[C@@H]2CC[C@H]1N2C(=O)NC1CC1 | 7% | 0% | u | -3 | 0% | 16µM*
CCN1C[C@@]2(COC)C3[C@@H](OC)C4[C@@H]1[C@@]3(C1C[C@@]3(O)[C@H](OC(=O)c5ccccc5)C1[C@]4(OC(C)=O)[C@@H](O)[C@@H]3OC)[C@@H](OC)C[C@H]2O (stereo partly specified) | x | x | 16% | x | x | -4%
COC(=O)C1=C(c2ccc(C(C)=O)cc2)C[C@@H]2CC[C@H]1N2C(=O)NCc1ccc2c(c1)OCO2 | 6% | -5% | u | -6 | -4% | -30%
CCc1nnc(NS(=O)(=O)c2ccc(N=Cc3c(O)n(-c4ccc(Cl)cc4)c(=O)[nH]c3=O)cc2)s1 | 3% | 2% | u | -10 | -1% | u
N#Cc1ncc(N=Cc2ccc(N(CCCl)CCCl)cc2)s1 | 5% | -21% | 12µM* | 2 | 0% | 10µM*
